Compound activity: PubChem, Buhrlage Lab, Dana-Farber Cancer Institute and Novartis Institutes for BioMedical Research (Cambridge, Mass)
USP28 block: inhibitors of human USP28 deubiquitinase | purified USP28, Ub-rhodamine cleavage fluorescence, 30 min | inhibition, % at 25 µM | hit rate 3% among 47,000 | AID 1645857, 2021
Target sequence (Q96RU2 whole entry, looked up): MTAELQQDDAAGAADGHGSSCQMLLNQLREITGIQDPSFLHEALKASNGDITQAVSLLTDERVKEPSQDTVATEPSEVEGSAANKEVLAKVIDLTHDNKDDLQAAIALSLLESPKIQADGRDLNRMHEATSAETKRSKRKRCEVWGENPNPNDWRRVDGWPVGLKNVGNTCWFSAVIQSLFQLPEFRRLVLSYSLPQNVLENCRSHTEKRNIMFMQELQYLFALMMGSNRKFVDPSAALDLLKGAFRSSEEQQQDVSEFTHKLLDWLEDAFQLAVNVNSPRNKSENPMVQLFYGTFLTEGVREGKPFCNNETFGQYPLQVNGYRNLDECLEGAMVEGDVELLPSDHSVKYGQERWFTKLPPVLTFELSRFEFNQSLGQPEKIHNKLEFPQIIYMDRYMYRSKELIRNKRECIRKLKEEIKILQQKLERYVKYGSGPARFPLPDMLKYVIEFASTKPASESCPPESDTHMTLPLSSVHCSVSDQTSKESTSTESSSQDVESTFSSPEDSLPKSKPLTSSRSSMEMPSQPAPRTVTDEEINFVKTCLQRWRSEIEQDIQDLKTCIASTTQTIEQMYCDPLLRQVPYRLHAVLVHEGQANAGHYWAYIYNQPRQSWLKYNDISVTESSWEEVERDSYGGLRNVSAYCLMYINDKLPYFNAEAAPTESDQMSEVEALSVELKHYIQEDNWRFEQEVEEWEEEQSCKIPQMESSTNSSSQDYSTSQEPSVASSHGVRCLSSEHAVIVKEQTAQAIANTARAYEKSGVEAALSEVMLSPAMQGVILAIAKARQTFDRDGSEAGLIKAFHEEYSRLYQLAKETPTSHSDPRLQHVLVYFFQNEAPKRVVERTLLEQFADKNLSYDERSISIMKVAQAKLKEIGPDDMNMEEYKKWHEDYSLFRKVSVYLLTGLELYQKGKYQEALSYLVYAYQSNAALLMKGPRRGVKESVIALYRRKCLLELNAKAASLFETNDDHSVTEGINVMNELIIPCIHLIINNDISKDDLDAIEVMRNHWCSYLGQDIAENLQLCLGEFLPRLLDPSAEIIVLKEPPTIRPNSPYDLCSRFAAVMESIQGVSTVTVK
USP30 inh: inhibitors of human USP30 deubiquitinase | Ubiquitin carboxyl-terminal hydrolase 30 (Homo sapiens), Q70CQ3 | inhibition, % at 25 µM | purified USP30, Ub-rhodamine cleavage fluorescence | AID 1645860, 2021 | hit rate 5.3% among 47,000
USP17 inh: inhibitors of human USP17 deubiquitinase; purified USP17, Ub-rhodamine cleavage fluorescence, 3 h; inhibition, % at 50 µM; AID 1645855, 2021; Ubiquitin carboxyl-terminal hydrolase 17-like protein 5 (Homo sapiens), A8MUK1; hit rate 6.5% among 47,000
An asterisk follows results filed as active; i = inactive; . = no result given. A selection: hits, their analogues and other compounds. The true share with any hit is near 11%. Rule as the data show it: active = inhibition above about 30%; inactive = the rest.

SMILES | USP28 block | USP30 inh | USP17 inh
Cc1cc(C)cc(NCC(=O)N2CCC(Cc3ccccc3)CC2)c1 | -7.9 | 4.2 | 0.5
COc1ccc(NC(=O)Cn2c(=O)n(-c3ccc(CC(=O)NCCc4ccccc4)cc3)c(=O)c3ccccc32)cc1 | 11.5 | 18.8 | 15.6
Cn1cc(CN2C[C@@H](NC(=O)c3cccn3C)[C@H]3OCCC[C@H]32)cn1 | 9.1 | 11.3 | -11.3
CCc1noc(Cn2cnc3c4ccccc4n(CC(=O)NC4CCCCC4)c3c2=O)n1 | 53.1* | 69.3* | 45.9*
O=C(c1cc2ccccc2o1)[C@@H]1[C@@H]2CCCN2[C@]2(C(=O)Nc3c(Cl)cccc32)[C@@]12C(=O)Nc1ccccc12 | -12.4 | -83.0 | -9.3
Oc1ccc2c3c1[C@@H](O)C1OC1[C@]31Oc3cccc4c3[C@](C=C[C@@H]4O)(O2)O1 (some centres undefined) | 4.4 | -54.2 | 46.3*
COc1ccc(NC(=O)c2ccc(C)cc2)cc1 | 25.2 | 30.7* | 44.8*
CCCCNC(=O)CCCn1c(=O)c2ccccc2n(CC(=O)NCCC2=CCCCC2)c1=O | 9.8 | 14.4 | 24.2
Cc1ccc(NC(=O)c2cc3c(s2)CCC3)cc1 | 37.1* | -26.3 | 48.8*
N#Cc1ccc(Cl)cc1NC(=O)COC(=O)c1n[nH]c2ccccc12 | -10.3 | -73.5 | -12.5
Cn1c(N)c(S(=O)(=O)N2CCCCC2c2cccnc2)c(=O)n(C)c1=O (centres undefined) | -16.0 | -0.1 | -8.7
COc1ccc(NC(=O)C2CCCN(c3cnc4nccnc4c3)C2)cc1Cl (centres undefined) | -247.2 | i | -144.6
Cc1ccc(C2CC(=O)C3=C(C2)Nc2ccccc2N(C(=O)C(F)(F)F)C3c2ccc(OCc3ccccc3)cc2)cc1 (centres undefined) | 6.3 | 10.7 | 13.7
COc1ccc(OC)c(CCNC(=O)c2ccc(CSc3nc4ccncc4[nH]3)cc2)c1 | 3.2 | -4.1 | -17.5
CS(=O)(=O)N1CCN(c2ccc(-c3ccc(F)cc3)nn2)CC1 | 8.4 | 22.4 | 25.2
CN(CCc1noc(C2CCCCC2)n1)C(=O)Nc1ccc(F)cc1 | 0.0 | 15.6 | -0.1
c1cncc(-c2nc(Nc3ccc4c(c3)OCCCO4)c3ccccc3n2)c1 | 6.1 | -13.6 | 40.1*
O=c1[nH]c2ccccc2n1CCCN1CCN(S(=O)(=O)c2ccc(Cl)c(Cl)c2)CC1 | -22.9 | -12.8 | -12.1
Cc1cc(C)cc(NC(=O)c2c3c(nc4ccccc24)CCN(Cc2ccccc2)C3)c1 | -60.9 | -377.6 | -64.6
CCc1cccc(NC(=O)CSC2=NS(=O)(=O)c3ccccc3N2CC)c1 | 16.0 | 23.8 | -2.5
CCOC(=O)C1CCN(C(=O)c2ccc(CNS(=O)(=O)c3ccc(OC)cc3)cc2)CC1 | 16.3 | 25.5 | 13.9
Nc1c(-c2ccccn2)nsc1C(=O)NCc1ccccc1 | 19.7 | 1.9 | 17.6
O=C(Nc1ccc(F)cc1)c1cc(-c2ccccc2)c(N2CCOCC2)s1 | 10.2 | 3.8 | 0.3
CCCCCCCCCC(CCCCCCCCCC(=O)O)O[C@H]1O[C@@H](COC(C)=O)[C@H](O)[C@@H](O)[C@H]1OC(=O)CC(=O)O (some centres undefined) | 40.6* | 52.8* | 41.8*
Cc1ccc2c(=O)c(C(=O)N3CCCC3)cn(CC(=O)Nc3ccc(C)c(C)c3)c2n1 | 4.0 | 4.3 | 10.7
SMILES | USP28 block | USP30 inh | USP17 inh
Cn1ccnc1-c1cc2nc3c(c(NCCc4cnc[nH]4)n2n1)CCCC3 | -5.8 | -13.9 | -41.2
O=C(O)c1ccccc1C(=O)Nc1ccc(SC(C(=O)Nc2ccccc2)c2ccccc2)cc1 (centres undefined) | 18.8 | 13.4 | 63.1*
O=C(Cn1c(=O)n(CCCC(=O)N2CC=C(c3ccccc3)CC2)c(=O)c2ccccc21)NCCC1=CCCCC1 | -2.1 | 16.9 | 52.2*
O=c1sc2ccccc2c(=O)n1Cc1cccc(C(F)(F)F)c1 | 82.5* | 0.5 | 1.6
CCOc1ccc2c(c1)c(=O)c(C(=O)c1ccc(C)cc1)cn2CC(=O)Nc1ccc(C)cc1 | 11.8 | 10.0 | 8.5
Cc1ccc(CNC(=O)c2cccc(-c3nc(-c4ccccc4)no3)c2)o1 | -7.9 | 0.0 | -12.4
COc1ccccc1N(C)S(=O)(=O)c1ccc(C(=O)NCCc2ccc(F)cc2)cc1 | -4.5 | 3.8 | -2.6
O=C(Nc1ccncc1)c1ncoc1-c1cccc(Cl)c1 | 2.3 | 65.7* | 7.2
COc1ccc(-c2ocnc2C(=O)Nc2ccc(C)c(F)c2)cc1OC | 4.7 | 22.6 | 9.9
CC(C)CCNC(=O)c1cccc(-c2cnc(NC3CCCCC3)nc2)c1 | 17.0 | 32.0* | 15.2
Cc1cc(C(=O)NC2CCN(Cc3ccccc3)CC2)c2cccc(C)c2n1 | 1.3 | 6.1 | 1.5
CCOc1ccc(N(C(=O)Cn2nnc3ccccc32)C(C(=O)NC(C)(C)C)c2cccc(OC)c2OC)cc1 (centres undefined) | -6.4 | -4.9 | -8.1
C[C@@H](NC(=O)Cc1ccc(F)cc1)c1nc2cc(-c3ccccc3F)ncn2n1 | 0.8 | 8.3 | 16.0
O=C(Nc1ccc(Oc2cccc3cccnc23)cc1)c1cccs1 | 86.2* | -27.0 | -21.4
CCc1nn2c(CNC(=O)c3ccc(OC)nc3)c(C)nc2s1 | 0.0 | -14.4 | -6.4
COc1ccc2c(c1)CCc1cc(C(=O)Nc3ccc(OC)cc3OC)sc1-2 | -16.3 | -60.2 | .
O=C(Cn1nnc2ccccc21)Nc1nc(-c2ccc3c(c2)CCN3C(=O)c2ccccc2F)cs1 | 9.8 | 11.5 | 54.3*
Cc1ccc2c(c1)CCCN2C(=O)c1cn(Cc2ccccc2)nc1-c1cccnc1 | -33.1 | -168.0 | -10.0
COC(=O)c1ccc2c(=O)n(CCCCCC(=O)NCc3cccc(Cl)c3)c(=O)[nH]c2c1 | 15.6 | 61.8* | 31.0*
N#Cc1cccc(S(=O)(=O)NC2CCN(c3ccc(F)cc3)C2=O)c1 (centres undefined) | 10.2 | 16.4 | 0.3
CCc1cccc(NC(=O)c2cn(CC)c3nc(C)ccc3c2=O)c1 | -28.8 | -113.4 | -29.0
CCN1C[C@@H]2C[C@]2(c2ccccc2OC)C(=O)c2ncccc21 | 0.9 | -53.7 | 65.0*
O=C(NCCc1ccccc1F)c1cn2cc(Cl)ccc2n1 | 17.6 | 61.4* | 28.4
CC(C)NC(=O)COc1cccc(-c2noc(-c3ccc(F)cc3)n2)c1 | 6.5 | 17.3 | 17.3
CCN1C(=O)[C@H]2CN(Cc3cccnc3)C[C@H]2C12CCN(S(=O)(=O)CC(C)C)CC2 | -14.6 | -16.9 | -2.0
SMILES | USP28 block | USP30 inh | USP17 inh
O=C(Nc1ccc(Cl)cc1)c1cc(-c2ccccn2)n[nH]1 | 7.8 | 12.6 | 5.8
c1ccc2c(CCc3nc(-c4ccc(N5CCOCC5)cc4)no3)c[nH]c2c1 | -2.6 | -52.8 | -13.3
COc1ccc(C2CC(=O)N(CC(=O)c3ccccc3)c3ccccc3S2(=O)=O)cc1OC (centres undefined) | 2.4 | 16.4 | 1.1
O=C(Nc1ccc(CN2CCOCC2)cc1)c1cccc(Br)c1 | 38.1* | 5.4 | -4.2
O=C(Cn1c(=O)ccn(Cc2ccccc2)c1=O)NCc1ccco1 | -2.1 | -18.0 | -3.9
Nc1ccccc1SCc1noc(-c2cccs2)n1 | 72.6* | -11.1 | -7.8
N#Cc1c2n(c(=O)n(CC(=O)N(Cc3ccc(F)cc3)C3CCCCC3)c1=O)CCC2 | -1.3 | -35.6 | 7.6
CCCn1nnc2cc(S(=O)(=O)N3CCC(C(=O)NCc4cccnc4)CC3)ccc21 | 1.7 | -6.1 | -1.2
COCCN1C(=O)c2ccccc2C(C(=O)Nc2ncccc2C)C12CCCCC2 (centres undefined) | 3.4 | 0.0 | 3.3
Cc1cnc(N2CCC3(CCN(c4ccc(C)nn4)CC3)CC2)nc1 | -13.8 | -61.0 | -23.7
O=C(NCc1noc(C2CCCCC2)n1)c1coc(C2CC2)n1 | 3.0 | 0.2 | -1.5
